Bioassay records: PubChem BioAssay, National Center for Advancing Translational Sciences (NCATS)
Shown is part of a subset that was picked to be rich in hits.
Pf Dd2 inh: inhibitors of Plasmodium falciparum Dd2 growth; 120,000 compounds, 4.3% hits; P. falciparum Dd2 growth, SYBR Green, 72 h; Potency, µM (top dose mostly 28.9 µM), for inactives: at the highest dose activity, negative = inhibition, hits mostly inhibitors; active = well fitted inhibition curve with a large enough effect;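 note: plate controls were DMSO vehicle for no effect and reference drug for full effect; nearly all actives have a fitted effect of over 65% in size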
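Readout: SYBR Green fluorescence, 485 nm excitation, 535 nm emission, after ~16 h lysis at 37C. Before that, Dd2-infected red cells (2.5% hematocrit) grew 72 h with compound, 29 uM top final concentration.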
* = called active by the depositor; i = inactive; ! = not active in a repeat; [ ] = dose if it differs, or a comment. Potency is the fitted concentration of half-maximal effect.

SMILES	Pf Dd2 inh
COCCNC(=O)C(=O)NCC(c1cccnc1)N1CCN(c2ccccc2OC)CC1 (centres undefined)	-13%
c1ccc(CN2CCNc3cnc(-c4ccc(N5CCOCC5)cc4)cc3C2)cc1	i
Cc1cc(CNc2ncnc3c2CCN(C(=O)c2ccoc2)CC3)no1	-7%
COc1ccc2nc(C[C@@H]3C[C@@H](C(C)C)[C@H](CNCc4ccccn4)C=C3C)[nH]c2c1	0.63µM*
COc1ccccc1N1CCN(CCCNC(=O)c2cnn(-c3cccc(Cl)c3)c2C2CCN(C(=O)OC(C)(C)C)CC2)CC1	2µM*
CN1CCN(c2cc(=O)c3ccnc(-c4ccc(F)cc4)c3o2)CC1	i
CCCNC(=O)C1COC2(CCN(C(=O)Cc3ccccc3)CC2)N1C(=O)c1cccc(C)c1 (centres undefined)	i
C=CCNC(=O)N[C@H]1CCN(C(=O)CC(C)(C)C)[C@@H]1C(=O)N[C@@H](C(=O)OC)C(C)C	-19%[44.1 µM]
COc1ccc(S(=O)(=O)c2c(Nc3ccc(C)cc3C)sc(C(=O)c3ccc(F)cc3)c2N)cc1	11µM*
O=C(c1cccnc1OC1CCN(Cc2ccccn2)C1)N1CCCCC1 (centres undefined)	i
COc1ccc2cc(CN3CCC(N(C)C)C3)c(-c3cccc(C)c3)nc2c1 (centres undefined)	11µM*
O=C(CN1CCNCC1)NCc1nc(-c2cccc(F)c2)c(-c2ccccn2)[nH]1	-16%
CCc1noc(-c2cccn3c(CNC(=O)c4ccc(F)cc4)nnc23)n1	-20%
COc1ccc(NC(=O)N[C@@H]2C=C[C@@H](c3c(C)nn(-c4ccccn4)c3C)C2)cc1	i
CCNC(=O)NCC1c2cc(OC)c(OC)cc2CCN1C(=O)Nc1ccc(C)cc1 (centres undefined)	i
COc1ccc(Cl)cc1C(=O)NCc1nnc2c(-c3nc(C(C)C)no3)cccn12	1.8µM*
COc1ccccc1NC(=O)c1sc2nc(N3CCOCC3)c3c(c2c1N)CC(C)(C)OC3	-3%
COc1cccc(N2CC(NC(=O)C3CCCC3)CC2=O)c1 (centres undefined)	44%
O=C1NCC(=O)N2CCN(C(=O)Nc3ccccc3Oc3ccccc3)CC12 (centres undefined)	-9%
O=C(NCCN1CCCCC1)C1(CCO)CC12CCOCC2 (centres undefined)	16%
Cc1cccc(Cn2nnc3c(=O)[nH]c(C4CCCN(C(=O)c5ccc(C(C)(C)C)cc5)C4)nc32)c1 (centres undefined)	1µM*
O=C(CSc1nc2c([nH]c3ccccc32)c(=O)n1-c1ccc(F)cc1)N1CCCCC1	17%
N#Cc1cccc(CN2CCC(c3nc4ccc(F)cc4c(=O)[nH]3)CC2)c1	2%
COc1cccc(-n2c(SCC(=O)N3CCCCC3)nc3c([nH]c4ccccc43)c2=O)c1	-3%
OC[C@@H](O)CNc1nccc(C2(c3ccccc3Cl)CCNCC2)n1	25%
SMILES	Pf Dd2 inh
CCOC(=O)c1c(NC(=O)CSc2cn(CCNC(=O)c3ccc(OCC)cc3)c3ccccc23)sc2c1CCC2	i
COc1ccc(-c2noc([C@@H]3C[C@H](NCc4ccc(F)cc4)CN3C)n2)cc1	-14%[44.1 µM]
NCCCC(=O)N1CCC2(CC1)CN([S+](=O)([O-])c1ccccc1)CCO2	12%
Cc1cnc(C2CCOCC2)n1C1CCCN(C(=O)c2cn(C)cn2)C1 (centres undefined)	11%
CN1CC2(CCCN(Cc3cc4ccccc4n(C)c3=O)C2)OC1=O (centres undefined)	-22%
COCc1nnc(NC(=O)C2c3ccccc3C(=O)N(CC(C)C)C23CCCCC3)s1 (centres undefined)	3.5µM*
COc1cccc(NC(=O)Cn2nc(N3CCN(c4ccccc4)CC3)ccc2=O)c1	-10%
CCOc1ccc(/C=C/c2nc3ccccc3n2S(=O)(=O)c2ccc(Br)cc2)cc1	11µM*
COc1ccc(CCN2CC(NCc3ccc(-n4cccn4)cc3)CC2=O)cc1 (centres undefined)	-24%
Fc1cccc(-c2cnc(Nc3cncnc3)c3c2CCO3)c1	-27%[44.1 µM]
Cc1ccc(Cl)cc1N1CCN(C(=O)C2CCCN(Cc3nc(-c4cccc(Cl)c4)oc3C)C2)CC1 (centres undefined)	-4%
COc1ccccc1-n1cc(C(=O)NC(C(=O)O)c2c(C)n[nH]c2C)cn1 (centres undefined)	-17%
O=C(NCCCn1ccnc1)c1ccc(C2CCCNC2)cc1 (centres undefined)	12%
COc1cccc(-c2cc(-c3c(C)noc3C)c3cncn3c2)c1OC	-19%[44.1 µM]
CC1(C)CN(C(=O)c2cccc(-c3ncc[nH]3)c2)CC1(C)O (centres undefined)	-6%
C=Cc1ccc(Cn2c(=O)c(-c3noc(CC)n3)c3n(c2=O)CCCC3)cc1	-1%
O=C([C@@H]1C[C@H](Oc2cccnc2)CN1C(=O)NC1CCCCC1)N1CCOCC1	37%
C=CCNC(=O)[C@@H]1Cc2cn(CC=C)c3cccc(c23)[C@H](CC(C)C)N1	14µM*
CN1CCC(C(=O)N2Cc3ccccc3CC3(CCN(Cc4ccccn4)C3)C2)CC1 (centres undefined)	-21%
C[C@@H]1CN(Cc2nc3c(n2Cc2ccccc2)C(=O)N(CC2CC2)CCN3)C[C@H](C)O1	-14%[44.1 µM]
Cc1ccc(CNc2ccc3nnc(C4CCC4)n3n2)o1	7.1µM*
O=C(NC1CCCN(c2cc(-c3ccc(F)cc3)[nH]n2)C1)c1ccc(Br)o1 (centres undefined)	i
CCOc1ccccc1CNC(=O)C1CCN(c2nnc(C)c3c(C)n(-c4ccc(C)cc4)nc23)CC1	7.1µM*
CCCc1noc(-c2ccn3c(CNC(=O)c4ccccc4F)nnc3c2)n1	i
O=C1N(Cc2ccccc2)CCOC12CCN(Cc1cc(F)ccc1F)CC2	i
SMILES	Pf Dd2 inh
COc1ccc(CNc2ncnc3c2CN(C2CCCNCC2)C(=O)CN3C)cc1OC (centres undefined)	-1%
Cc1ncsc1CN1CCCC(c2nc(-c3cccnc3)no2)CCNC(=O)CC1 (centres undefined)	i
CCOc1ccc(S(=O)(=O)Nc2nc3ccccc3nc2Nc2ccc(OC)cc2)cc1	-5%
COc1ccc(CC(=O)N2C[C@@H](C(=O)O)[C@H](c3ccccc3)C2)c(OC)c1	-2%
O=C(NCc1ccncc1)c1ccc2c(c1)OCCN(c1cccc(OC(F)(F)F)c1)C2	i
COCC1CN(C2CCC2)CC12CCN(S(=O)(=O)c1cnc[nH]1)CC2 (centres undefined)	-1%
CCc1csc(CNC(=O)c2ccc(N3C[C@@H](C)O[C@@H](C)C3)nc2)n1	i
CC(C)(C)c1ccccc1NC(=O)CSc1nc(-c2cccs2)cc(C(F)(F)F)n1	i
COc1cccc(CNC(=O)N2CCCC(Cn3cnc4cccnc43)C2)c1 (centres undefined)	13%
CCOC(=O)c1ccc(NC(=O)c2c(NCc3cc(OC)c(OC)cc3OC)sc3c2CCCC3)cc1	13µM*
COc1cc2c(cc1-c1nccn1-c1ccc(NC(C)=O)cc1)OCCO2	-11%
OC1(c2csc(CN3CCOCC3)n2)CCN(C2COC2)CC1	-21%[44.1 µM]
COc1ccc(-c2cc3ccc(O)c(CN4CCCC(C)C4)c3oc2=O)cc1 (centres undefined)	1µM*
Cc1ccc(NC(=O)Nc2nnc(N(C)Cc3ccccc3)s2)c(C)c1	-23%
CCc1nccn1CCC(=O)N1CC[C@@](O)(C2CCOCC2)[C@H](C)C1	2%
C=CCOC(=O)C1=C(C)N(Cc2ccc(F)c(F)c2)C(=O)CC1c1ccccc1Cl (centres undefined)	i
COc1ccc(NC(=O)CSc2nc3c([nH]c4ccccc43)c(=O)n2C)cc1	41%
